# Results as given in PubChem BioAssay (NCI).
# About 83,000 compounds went through this panel and 20% of them were active in at least one assay; those are over-represented in the sample as a whole.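 In brief: 96-well plates, 48 h treatment, single concentration, percent growth endpoint.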 Unmarked numbers belong to inactive results. Activity calls are given as the source filed them. How the source made its calls: active means growth percent below 10; inactive means the rest.
# Key:
# Test in all cases: NCI-60 one-dose screen, 48 h (100 = growth as untreated, 0 = no growth, -100 = all killed)
# Settings in all cases: 10 µM unless noted
# [1] = test system: NCI-H226 lung
# [2] = test system: NCI-H322M lung
# [3] = test system: HOP-62 NSCLC
# [4] = test system: NCI-H460 lung
# [5] = test system: HOP-92 NSCLC
# [6] = test system: NCI-H522 lung
# [7] = test system: A549/ATCC NSCLC
# [8] = test system: 786-0 renal
# [9] = test system: COLO 205 colon
# [10] = test system: DU-145 prostate
# [11] = test system: K-562 leukemia
# [12] = test system: MALME-3M melanoma
# [13] = test system: MDA-MB-231 breast
# [14] = test system: RXF 393 renal
# [15] = test system: SF-268 CNS
# [16] = test system: SF-295 CNS
# [17] = test system: SF-539 CNS
# [18] = test system: UACC-257 melanoma
# [19] = test system: M14 melanoma
# [20] = test system: HCT-15 colon
SMILES,growth [1],growth [2],growth [3],growth [4],growth [5],growth [6],growth [7],growth [8],growth [9],growth [10],growth [11],growth [12],growth [13],growth [14],growth [15],growth [16],growth [17],growth [18],growth [19],growth [20]
Cc1nc(-c2cc3ccccc3oc2=O)ccc1C(=O)/C=C/c1ccccn1,88.7%,86.3%,103%,41.1%,80.3%,58.6%,66.5%,6.4% (active),94.7%,47.3%,7.22% (active),88.3%,12.8%,32.3%,78.5%,71.1%,2.25% (active),101%,80.2%,-33.3% (active)
CC(C)(C)OC(=O)N1C(=O)c2c(c3c4ccccc4[nH]c3c3ccc4ccccc4c23)C1=O,61.3%,52.8%,52.2%,37.3%,87.9%,47.2%,59.7%,77.1%,,57.3%,42.2%,48.1%,66.8%,59%,63.3%,50.2%,62.1%,77.2%,37.3%,51.6%
COC(=O)C1CN(S(=O)(=O)/N=C2\NC(=O)NC2=C(Cl)Cl)C1,106%,102%,109%,108%,98.9%,99.1%,101%,104%,,116%,101%,104%,106%,123%,103%,104%,101%,101%,101%,107%
Cc1sc2nc(NCc3ccccc3Cl)[nH]c(=O)c2c1C,88.5%,96.6%,93.4%,50.4%,,95.3%,84%,91%,113%,98%,54.8%,100%,73%,94.3%,87.6%,80.2%,77.7%,106%,105%,47.3%
N/C(=N\c1nc2c(Br)cccc2s1)C(Br)Br,48.9%,31.8%,39.8%,-20.4% (active),-3.75% (active),-75.1% (active),21.8%,-14.3% (active),,-21.8% (active),3.75% (active),-36.7% (active),-9.45% (active),-51.1% (active),49.2%,11.8%,-28.3% (active),51.4%,10.9%,-27.7% (active)
COc1ccc([C@@H]2c3[nH]c4ccccc4c3CC3C(=O)N(C4CCN(Cc5c(F)cccc5F)CC4)CC(=O)N32)c(OC)c1 (stereo partly specified),57% [5.26 µM],83.4% [5.26 µM],54.8% [5.26 µM],65.7% [5.26 µM],,67.6% [5.26 µM],50% [5.26 µM],-35.9% [5.26 µM] (active),58.3% [5.26 µM],70.7% [5.26 µM],62.2% [5.26 µM],68% [5.26 µM],62.3% [5.26 µM],56.4% [5.26 µM],55% [5.26 µM],67.1% [5.26 µM],69.8% [5.26 µM],77.4% [5.26 µM],26.4% [5.26 µM],47.5% [5.26 µM]
Nc1ncc(-c2ccc3ncnc(N4CCc5cc(F)c(Cl)cc54)c3c2)cc1CO,18.9%,-2.33% (active),9.91% (active),6.98% (active),,-18% (active),3.94% (active),4.92% (active),-21.9% (active),11.3%,7.76% (active),-25.8% (active),17%,-26.6% (active),8.31% (active),-11.5% (active),-17.8% (active),9.34% (active),-3.69% (active),5.51% (active)
Cc1cc2nc3c4cc(Cl)ccc4n(CC(=S)NCCN(C)C)c3nc2cc1C,-60.4% (active),40.1%,50.1%,-90.2% (active),,-49.4% (active),-69.9% (active),-95.6% (active),-39% (active),-51.6% (active),-43.6% (active),-49.2% (active),-71.8% (active),-67.8% (active),26.8%,-50.4% (active),-94.3% (active),-17.2% (active),-90.1% (active),-76.3% (active)
O=C1c2c(c3c4cc(Br)ccc4[nH]c3c3ccc4ccccc4c23)C(=O)N1CCO,88.9%,96.8%,96.3%,62.5%,103%,76.5%,91.7%,100%,,103%,71.6%,103%,75.3%,107%,105%,91.8%,90.9%,97.4%,103%,72.8%
COC1CCN(Cc2ccc3c(NNC(=O)c4cnccn4)nc4cc(F)ccc4n23)C1 (stereo unspecified),28.9%,30.8%,30.4%,6.39% (active),40.4%,7.95% (active),18.9%,12.7%,,34.8%,12%,48.6%,19.8%,37.9%,35.8%,21.4%,4.26% (active),-3.02% (active),3.22% (active),28.7%
O=C(CSc1nc2sc3c(c2c(=O)n1-c1ccc(Cl)cc1)CCCC3)NNC(=O)Nc1cccc(C(F)(F)F)c1,32.6%,49.4%,37.9%,5.83% (active),,23.1%,24%,30.3%,27%,18.2%,13.1%,29.8%,59%,81.7%,40.8%,6.43% (active),51.1%,35.3%,32.1%,12.9%
O=C1c2c(c3c4cccnc4[nH]c3c3ccc4ccccc4c23)C(=O)N1CCO,80.7%,95%,64.5%,17.6%,,52.8%,78.3%,84%,78.4%,87.2%,51.4%,114%,78.8%,101%,78.4%,50.9%,78.7%,92.7%,86.1%,72.1%
C/C(=N\NC(N)=O)c1c(O)sc(=O)[nH]c1=O,101%,97.3%,96.6%,106%,104%,98.7%,98.4%,104%,,110%,105%,97.5%,102%,107%,104%,96.3%,94.6%,96.5%,98.8%,97.1%
COc1cc2nc(-c3ccc(Cl)cc3)cc(OCCCNCC3CCCO3)c2cc1OC (stereo unspecified),75.8%,66.7%,64.3%,30.2%,,45.1%,53.2%,43.3%,,49.2%,16.7%,12.3%,33.8%,31.3%,77.9%,34.5%,56.4%,-33.9% (active),-71.5% (active),23.9%
